# Assay results taken from the emibetuzumab library of Makowski et al. (2022).
# Some of the results follow. How many sequences the whole screen found active is unknown.
# B1: VH:VL chains; a variant is named by its letters at X, in order (parent)
# chain 1: QVQLVQSGAEVKKPGASVKVSCKASGYTFTDYXMHWVRQAPGQGLEWMGXVNPNXXXTTYNQKFEGRVTMTTDTSTSTAYMELRSLRSDDTAVYYCARXNXLDXWGQGTTVTVSS
# chain 2: DIQMTQSPSSLSASVGDRVTITCSVSSSVSSIYLHWYQQKPGKAPKLLIYSTSNLASGVPSRFSGSGSGTDFTLTISSLQPEDFATYYCQVYSGYPLTFGGGTKVEIK
# Variants of: B1
# Experiment: yeast display scFab, FACS + sequencing
# Conditions: with MET
# How it was run: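 Two magnetic rounds on Protein A beads coated with HGFR-Fc, followed by FACS, were used to enrich a yeast surface scFab library mutated in the heavy-chain CDRs. FACS gated the top 50% antigen-positive cells after 3 h labelling at room temperature with 1 nM HGFR-Fc and anti-Myc in PBSB plus 1% milk. Binding to the antigen was scored positive when a sequence occurred in both antigen-positive samples from deep sequencing and negative when it occurred only in the input.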
row,Variant,antigen binding call
1,DAGGGSSD,no binding
2,SETTDAGV,no binding
3,STKRSFWA,no binding
4,DTGTGSVD,no binding
5,YKGKDSVD,no binding
6,YRGTGSVD,binds
7,YRGESAVD,binds
8,YRGEASVD,binds
9,YRGKDSVD,binds
10,VTGTGSVD,no binding
11,DAEKDSGA,no binding
12,VTKESAAV,no binding
13,YRGKSSVD,binds
14,YGGKNSVD,no binding
15,YRTKAAVD,binds
16,YRGKASVD,binds
17,YRGGTSVD,binds
18,DEGGTSVD,no binding
19,VTGTSDVA,no binding
20,VTGGDDWF,no binding
21,DREGDYLY,no binding
22,YRGKAAVD,binds
23,YAGAAAVD,no binding

row,Variant,antigen binding call
1,YTGGDSVA,no binding
2,VTGGDSVD,no binding
3,YTGGDSVD,binds
4,DAGTDAGD,no binding
5,DRAGDDLA,no binding
6,DRAGDSSA,no binding
7,YRTGDSSA,binds
8,YRAGDSSA,binds
9,YRTGDSAA,binds
10,SAAGGAAD chain 1 L45S,no binding
11,DTREGDVY,no binding
12,VKERGDGV,no binding
13,FARENFLA chain 1 V51A,no binding
14,VAKADDWF,no binding
15,YRTRSAWD,binds
16,YGTRSAAD,no binding
17,YRTRAAWD,binds
18,YAGRAAWD,no binding
19,YRGRSAWD,binds
20,YRTRSAGD,binds
21,SEEEGDWV,no binding
22,AKEADDVA,no binding
23,YTGTSDLV,no binding

row,Variant,antigen binding call
1,VTTKSDSV,no binding
2,VTTRADVA,no binding
3,VEKEGAGD,no binding
4,VRRRGSGD,binds
5,VEEEGAGD,no binding
6,VRRRGAGD,binds
7,FRRRGSGD,binds
8,VGGGGDGS,no binding
9,DTTGGDGV,no binding
10,SEKKSAGA,no binding
11,YRGGDAAF,binds
12,YRAGGAAF,binds
13,YGARGAAF,no binding
14,YRGKGAAF,binds
15,YRGGGAAF,binds
16,YEGGGDWF,no binding
17,VKGKGAAF,no binding
18,FAGGGDAV,no binding
19,VRERGDAA,no binding
20,VRTKADAV,no binding
21,VRGGGDAA,no binding
22,VRAGGDAV,binds
23,VRAGGDAA,binds

row,Variant,antigen binding call
1,VRAGDDAV,no binding
2,DRRGDDVF,no binding
3,YRRESAGF,binds
4,YRKGGAWF,binds
5,YRRGDAAF,binds
6,YRRGGAGF,binds
7,VAEKDDGS,no binding
8,SGGTGDVF,no binding
9,FTGEADAS,no binding
10,AARADSWV,no binding
11,YRRGDAGF,binds
12,YRRGSAGF,binds
13,YRRGSSGF,binds
14,ARRGGSGF,no binding
15,YRKGGAGF,binds
16,YAGGDDGA,no binding
17,SETTDSSA,no binding
18,DAGGGYGV,no binding
19,AGERNVAS,no binding
20,YRRKGALV,binds
21,YRRGGALV,binds
22,YRRKGASV,binds
23,ATKAASWV,no binding

row,Variant,antigen binding call
1,FRGGSSGS,binds
2,FRGGGSGS,binds
3,FRGGDYGS,no binding
4,ATTGGDWD,no binding
5,YRKRGAAA,binds
6,YRKRGAGA,binds
7,VTGEDAGS,no binding
8,YRGKGALS,binds
9,YAGRGSAS,no binding
10,YAGRGDAS,no binding
11,YKTGGASS,binds
12,YRERSDVS,no binding
13,YTGTSDVS,no binding
14,YKGRGAAS,binds
15,YRGGGDVS,binds
16,YTGTSDVY,no binding
17,FTRGADAV,no binding
18,DAGGDDVY,no binding
19,YKGRGAVS,binds
20,YKGRGASS,binds
21,YKTRGAVS,no binding
22,YAGRGDVS,no binding
23,VRGRGALS,binds

row,Variant,antigen binding call
1,YKGRGALS,binds
2,YKGEGFSS,no binding
3,VETEGAVY,no binding
4,DKEGGDGV,no binding
5,AATTDSGV,no binding
6,VREGDDAV,no binding
7,YRGKSDGS,no binding
8,YRGRGALS,binds
9,YRGGGALS,binds
10,DRGGGDAS,no binding
11,YRGGSDGS,binds
12,DRAGDDGS,no binding
13,SEARSDVV,no binding
14,SRTRGFVV,no binding
15,YRERGAVV,binds
16,YKERGDVV,binds
17,DREEGAVV,no binding
18,FRTRGAVV,binds
19,YKGEGDVV,no binding
20,FRERGAVV,binds
21,SKERGDVV,no binding
